Source: PubChem BioAssay AID651638 (Johns Hopkins Ion Channel Center, 2012)
Hit rate of the full screen: of about 2,400 compounds, about 2,400 (100%) were called active.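 The calls were made as follows: active = ratio percent of control, averaged over triplicates, above buffer control mean plus 5 SD (cut at about 64% in these data); inactive = the rest.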 The set was probably picked from earlier hits. The list is a sample of the results.

Target: Potassium channel subfamily K member 3 (Homo sapiens) (UniProt O14649)
Experiment: retest of human KCNK3 channel inhibitors, confirmation, CHO cells, FluxOR thallium flux, triplicate (AID 651638);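 also: ratio is the fluorescence rise from min to max over baseline after thallium stimulus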
Settings: FluxOR fluorescence, at 10 µM, active compounds read high, 0% buffer, 100% carvedilol maximal block

Potassium channel subfamily K member 3 (Homo sapiens), sequence (O14649 whole entry, looked up): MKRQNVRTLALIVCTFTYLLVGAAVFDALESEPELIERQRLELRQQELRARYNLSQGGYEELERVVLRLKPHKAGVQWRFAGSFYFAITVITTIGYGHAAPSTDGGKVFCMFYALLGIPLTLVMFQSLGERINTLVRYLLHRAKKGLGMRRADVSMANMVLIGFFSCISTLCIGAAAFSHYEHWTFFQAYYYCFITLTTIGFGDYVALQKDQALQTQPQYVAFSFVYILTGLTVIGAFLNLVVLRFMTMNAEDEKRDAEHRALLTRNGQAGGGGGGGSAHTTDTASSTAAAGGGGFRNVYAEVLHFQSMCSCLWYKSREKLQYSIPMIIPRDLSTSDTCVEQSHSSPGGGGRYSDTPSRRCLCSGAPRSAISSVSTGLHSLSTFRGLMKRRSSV

Ratio percent of control, active:
O=C(Nc1ccccc1)O/N=C1\CCCCC1c1ccc([N+](=O)[O-])cc1[N+](=O)[O-] (stereo not given) 118%
O=C(Nc1ccccc1N1CCCC1)c1ccc2ccccc2c1 134%
CCC(C)(C)n1nnnc1C(c1cccs1)N1CCN(c2nc3ccccc3s2)CC1 (stereo not given) 112%
FC(F)(F)c1cccc(NC(=S)Nc2cccc(Cl)c2)c1 127%
CCCCCCCCCCOC(=O)Cn1c(COc2cccc(OC)c2)[n+](C)c2ccccc21 119%
CC[n+]1cc(C)ccc1/C=C/c1ccc(N(C)C)cc1 143%
O=C(CNCCC1=CCCCC1)Nc1ccccc1N1CCCCCC1 113%
C=CCN(C(=O)c1cc(C)cc(C)c1)C1(C(=O)Nc2ccccc2)CCN(C(C)C)CC1 93%
CS/C(=C\C(=O)c1ccco1)Nc1ccccc1Cl 95%
COc1ccc(Cl)cc1NC(=O)C(C)N1CCc2ccccc21 (stereo not given) 96.3%
COc1cc(/C=C(\C#N)c2nc3ccccc3[nH]2)ccc1O 125%
Cc1cccc(-c2nc3ccc(C(=O)NCCN4CCN(C)CC4)cc3nc2-c2cccc(C)c2)c1 106%
O=C(Nc1cccc(S(=O)(=O)Nc2ccc(Cl)cc2)c1)c1ccc2c(c1)OCCO2 105%
Cc1cc(C)c(C#N)c(SCc2ccc3c(c2)OCO3)n1 137%
COc1cccc(CN(C)CC(O)COC(c2ccccc2)c2ccccc2C)c1 (stereo not given) 110%
Clc1cccc(-c2nc(NCC3CCCO3)c3ccccc3n2)c1 (stereo not given) 130%
CCc1cc(C(c2ccccc2OC)N2CCOCC2)c(NC(=O)c2ccccc2)s1 (stereo not given) 102%
COc1cccc(CNc2nc(C(F)(F)F)nc3ccccc23)c1 125%
Cc1nc(N2CCN(c3ccccn3)CC2)c2c(C)c(C(=O)Nc3ccc(F)c(Cl)c3)sc2n1 129%
c1ccc2c(NC3C4CC5CC(C4)CC3C5)nc(N3CCOCC3)nc2c1 (stereo not given) 122%
C=CCN(N=Nc1cccc([N+](=O)[O-])c1)c1cccc([N+](=O)[O-])c1 109%
O=C(Oc1ccc(Br)cc1C(=S)N1CCOCC1)c1cccc([N+](=O)[O-])c1 103%
CC(NCc1cccs1)C(=O)Nc1cc(Cl)cc(Cl)c1 (stereo not given) 96.3%
CCc1nc(SCC(=O)NNC(=O)c2ccc(C)cc2)c2ccccc2n1 78%
CSc1nnc2c(n1)OC(c1ccsc1)N(C(C)=O)c1ccccc1-2 (stereo not given) 106%
O=C(NCCc1c[nH]c2ccccc12)c1cccc(Br)c1 118%
CC(C)c1cc(C(=O)N/N=C/c2ccoc2)c(O)c(C(C)C)c1 123%
O=C(N/N=C/c1sc(N2CCCCC2)nc1-c1cccs1)c1cccnc1 123%
CSc1nccc(NC(=O)c2ccc(C(C)(C)C)cc2)n1 116%
COC(=O)c1ccc(COC(=O)C2CCN(S(=O)(=O)c3c(Cl)cccc3Cl)CC2)o1 85.3%
CC(=O)c1ccccc1OCc1ccc(C(=O)c2ccccc2)cc1 121%
C=CCSc1nsc(NC(=O)Nc2cccc(C(C)=O)c2)n1 109%
Cc1nc2ccccc2cc1OCc1ccc(F)cc1 134%
c1ccc(C(c2ccccc2)N2CCN(Cc3nnnn3C3CCCCC3)CC2)cc1 118%
CCN(CC)CCN(C(=O)c1cc(Cl)sc1Cl)c1nc2cc3c(cc2s1)OCO3 121%
CCCC(=O)Nc1ccc(Cl)c(NC(=O)c2ccc(Br)o2)c1 92.7%
COc1cccc(COc2ccc(N(C)S(=O)(=O)c3ccccc3)cc2)c1 132%
N/C(Cc1ccc([N+](=O)[O-])cc1)=N\OC(=O)COc1ccc2ccccc2c1 112%
COc1ccccc1C(c1nnnn1C(C)(C)C)N1CCN(Cc2ccccc2)CC1 (stereo not given) 109%
COc1cc(Cl)c(S(=O)(=O)N2CCN(Cc3ccc4c(c3)OCO4)CC2)cc1Cl 107%
CCCc1cc(C(=O)N2CCCC(CO)(CCCc3ccccc3)C2)n(C)n1 (stereo not given) 103%
CN1CCc2ccccc2C1Cc1ccccc1NC(=O)c1sc2ccccc2c1Cl (stereo not given) 114%
COc1ccc(CC(=O)Nc2nc(-c3ccc(F)c(F)c3)cs2)cc1OC 134%
Cc1nonc1C1CCCN1C(=O)c1cc(COc2cccc(C(F)(F)F)c2)on1 (stereo not given) 87.3%
N#Cc1cccc(NC(=O)COC(=O)c2ccccc2C(=O)c2ccc(Cl)c([N+](=O)[O-])c2)c1 135%
O=C(Cn1cc(C(=O)c2cccs2)c2ccccc21)NCc1cccs1 116%
COc1ccccc1NC(=O)CSc1nc2sc(C)c(C)c2c(=O)n1Cc1ccco1 108%
CCOc1ccc(C2c3[nH]c4ccccc4c3CCN2Cc2cccn2-c2ncccn2)cc1 (stereo not given) 117%
CSCc1cc(N(C)C)nc(SCc2ccc(Cl)cc2Cl)n1 115%
Cc1ccc(NC(=O)c2cc([N+](=O)[O-])ccc2Cl)c(O)c1 119%
CCCCC(=O)Nc1ccccc1N1CCN(c2ccc(F)cc2)CC1 102%
C=CCc1cc(S(=O)(=O)c2ccc(O)c(CC=C)c2)ccc1O 106%
COc1ccc(-c2nc(CCNC(=O)c3ccc(Br)o3)cs2)cc1 84.7%
CC(=O)N(C1=C(Cl)C(=O)c2ccccc2C1=O)c1ccc(C(=O)O)cc1 136%
Cc1cccc(C(=O)Nc2ccccc2N2CCN(c3ccc(F)cc3)CC2)c1 119%
S=C(Nc1cccc(Br)c1)N1CCn2cccc2C1c1cccnc1 (stereo not given) 79.7%
COc1ccc(CN(C)C(=O)c2cc(-c3ccc(C)cc3C)nc3ccccc23)c(OC)c1OC 129%
O=C(N/N=C/c1cccc(OCc2ccccc2)c1)c1ccc(Br)o1 116%
COC(=O)c1cc(NC2c3ccccc3C(=O)N2c2ccc(Cl)cn2)cc(C(=O)OC)c1 (stereo not given) 115%
Cc1ccc(NC(=S)N2CCCC(c3ccccc3)=N2)cc1 97.7%
O=C(CSc1nc(Nc2ccccc2)nc(N2CCOCC2)n1)Nc1cc(Cl)ccc1O 127%
COc1ccc([N+](=O)[O-])cc1-c1nc2ccccc2nc1-c1ccccc1 127%
O=C1c2ccccc2C2=Nc3ccccc3SC(c3ccccc3F)C12 (stereo not given) 128%
[O-][n+]1ccc(OCc2ccccc2)cc1 73%
COc1ccc(C2Nc3ccccc3C(=O)N2Cc2ccccc2)cc1Cn1nnc2ccccc21 (stereo not given) 110%
Cc1cc(NC(=O)Nc2ccc(Cl)cc2)n(-c2ccccc2)n1 100%
O=C(NCCc1ccccc1)c1ccc2c(c1)N(Cc1ccccc1)CCS2 108%
N#Cc1ccc(S(=O)(=O)NCC(=O)OCC(=O)NCCc2ccccc2)cc1 63%
Cc1cccc2c1-c1sc(C(=O)NCCCN3CCc4ccccc4C3)cc1CO2 90.3%
COc1ccccc1N1CCN(/N=C\C(Br)=C\c2ccccc2)CC1 89.7%
Cc1c(C(=O)N2CCCc3ccccc32)sc2nc(-c3ccccc3)cn12 102%
CCCCCCCCCCCCN1C(=O)CSC1c1cccnc1 (stereo not given) 125%
CC(=O)N1CCCc2cc(S(=O)(=O)N3CCCC(C(=O)N4CCN(c5cccc(Cl)c5)CC4)C3)ccc21 (stereo not given) 119%
O=C(Nn1c(SCc2ccc([N+](=O)[O-])cc2)nc2ccccc2c1=O)c1ccc(F)cc1 139%
FC(F)(F)c1cc(-c2ccco2)nc(NCc2ccc(Cl)cc2)n1 126%
COc1ccc(C(C)=O)cc1COc1ccc(Cl)c(C)c1 117%
Cc1nc(N2CCN(c3ccccn3)CC2)c2c(C)c(C(=O)Nc3ccc(F)cc3)sc2n1 125%
Cc1ccc(NC(=O)COC(=O)CNC(=O)c2ccc(Cl)cc2Cl)cc1S(=O)(=O)N1CCOCC1 89%
CC(Oc1cccc(NC(=O)c2cccs2)c1)C(=O)c1ccccc1 (stereo not given) 103%
CC(C)CCNC(=O)C(C)N(C(=O)Cn1nnc(-c2ccc(F)cc2)n1)C1CCCC1 (stereo not given) 74%
COc1cc(C(=O)Nc2oc(-c3ccccc3)c(-c3ccccc3)c2C#N)cc(OC)c1OC 119%
CN(CCC(=O)Nc1cc(S(=O)(=O)N(C)C)ccc1Cl)CC(=O)Nc1ccc(F)cc1 118%
Cc1cccc2cc(CN(Cc3nnnn3Cc3ccccc3)C3CCCC3)c(=O)[nH]c12 115%
CSc1cccc(NC(=S)N(C(C)C)C(C)c2ccccn2)c1 (stereo not given) 98.3%
CCOc1ccccc1Oc1cn[nH]c1-c1ccc(OC)cc1O 114%
Cc1cc(OCCCCOc2ccc(C#N)cc2)ccc1[N+](=O)[O-] 119%
N#Cc1nc(Cc2cccc3ccccc23)oc1NCc1ccc2c(c1)OCO2 96%
COc1cccc(C(=O)NCCSc2ccc(Br)cc2)c1 92.3%
COc1ccc(S(=O)(=O)NCCCCOc2ccc(Cl)cc2)cc1 123%
CCn1ncc(Br)c1C(=O)Nc1cc(C)ccc1F 87.3%
FC(F)(F)c1cccc(-c2cc3ccccc3nc2N2CCCC2)c1 101%
COC(=O)C1=C(C)N(C(C)c2ccccc2)C(=O)/C1=C\c1ccco1 (stereo not given) 105%
Cc1nc(N2CCOCC2)c2c(C)c(C(=O)Nc3ccc(C(F)(F)F)cc3)sc2n1 136%
CC(=O)Nc1cccc(OCC(=O)/C=C2\N(C)c3ccccc3C2(C)C)c1 124%
Cc1ccc(S(=O)(=O)NCc2cn3ccsc3n2)c(C)c1 64%
Cc1cccc(N(Cc2ccccc2)C(=O)c2ccccc2F)c1 88.3%
COc1cccc(NC(=S)N(CCc2c(C)[nH]c3ccccc23)Cc2ccco2)c1 113%
CCc1ccc2nc3sc(C(=O)Nc4nnc(CC)s4)c(N)c3cc2c1 116%
O=C(c1cc(-c2ccc(O)cc2)on1)N1CCCc2ccccc21 76.7%
Cc1cc(C)c(S(=O)(=O)c2ccccc2)c(OC(=O)c2c(F)cccc2Cl)n1 78%
COc1cccc(/C=N/Nc2cc(C)nc(-c3ccccc3O)n2)c1O 134%
COc1ccc(Nc2ncnc3sc(-c4ccccc4)cc23)c(OC)c1 112%
O=C(CC1NCCc2ccccc21)Nc1cccc(Cl)c1 (stereo not given) 115%
C=CCSc1nnc(N2C(=O)C(O)=C(C(=O)c3ccco3)C2c2ccc(F)cc2)s1 (stereo not given) 92%
O=C(Nc1cccc(Cl)c1)Nc1ccccc1NS(=O)(=O)c1cccs1 138%
COc1ccc2c(c1)C(c1cccs1)=NNC(c1cccnc1)=N2 73.3%
COCCNc1cc(-c2ccccc2)nc2cc(-c3cccc(F)c3)nn12 130%
CC(Sc1nc2ccccc2c(=O)n1Cc1ccco1)C(=O)c1ccccc1 (stereo not given) 97%
Cc1cccc(C)c1N1CCN(S(=O)(=O)N2CCCCC2)CC1 122%
Cc1cccc(NC(=O)c2sc3nc4c(c(-c5ccco5)c3c2N)CCC4)c1 115%
COc1ccc(CCNC(=O)c2ccccc2OCc2ccccc2)cc1 101%
CC(C)c1ccccc1OCC(O)CN(CC(O)COc1cccc2ccccc12)C(C)C (stereo not given) 119%
Oc1ccc(/C=N/Nc2nc(-c3ccccc3F)nc3ccccc23)c(O)c1 93.3%
CC(C(=O)NCC1CCCCC1)N(C)Cc1cccc(Cl)c1 (stereo not given) 114%
CCCOc1ccc2c3c(c(=O)oc2c1OCCC)CCC3 111%
